The values below come from PubChem BioAssay (Tox21).

Molecules are shown by their SMILES. Results filed as inconclusive are left out. Activity calls are given as the source filed them. Unless noted, calls follow the shape of the dose curve; as a rule, active = well fitted curve in the direction sought with a large enough effect in the repeat runs; inconclusive = weak or mixed curves; inactive = no such curve, though single readings can be large; an effect the other way counts as inactive or inconclusive.

Test [1] can be described thus: qHTS assay to identify small molecule agonists of the hypoxia (HIF-1) signaling pathway (AID 1224846; active = well fitted activation curve with a large enough effect in the signal ratio in the repeat runs, not every such curve was filed as active; the % refers to the signal ratio). In outline:
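Reporter induction in HRE-bla ME-180 cells is taken as agonism: cells sit 5 hrs after plating, receive compounds or DMSO only, incubate 17 hrs at 37C under 5% CO2, and are loaded with CCF4-AM for beta-lactamase FRET measurement.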

Test [2] in a line: qHTS assay to identify small molecule agonists of H2AX - cell viability counter screen (AID 1224847; calls by dose curve; also: nearly all actives have a fitted effect of over 30% in size; also: potency is read from the fitted curve at half-maximal effect). In outline: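 Cells plated first: CHO-K1, 1000 per well in 10% FBS medium, incubated overnight at 37C. Then 15-point compound titration added (final DMSO 0.76%) for 3 hr. Finally CellTiter-Glo added and luminescence read.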
Test [3] is described as follows: qHTS assay to identify small molecule antagonists of the estrogen related receptor (ERR) signaling pathway from Tox21 library (AID 1224848). Also: nearly all actives have a fitted effect of over 50% in size. Also: potency is read from the fitted curve at half-maximal effect. In outline:
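Luciferase luminescence (ONE-Glo, 30 min room temperature) was the read-out. Cells of the NTP-supplied ERR line, 2,000 per well, were given 6 h at 37 C before compound addition in DMSO and 18 h exposure at 37 C.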

Test [4] can be described thus: qHTS assay to identify small molecule agonists of the estrogen related receptor (ERR) signaling pathway from Tox21 library (AID 1224849; calls by dose curve; also: nearly all actives have a fitted effect of over 15% in size). The following applies: ERR reporter cell line, ONE-Glo luciferase, 18 h; at 92.4 µM (top of the series) unless noted. In outline:
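Tox21 compounds tested for ERR agonism in an NTP reporter cell line: 18 h treatment at 37 C, then ONE-Glo luminescence.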
On the technique in general: Quantitative high-throughput screening tests each substance at several concentrations.

The nature of test [5]: qHTS RealTime-Glo MT Cell Viability Assay in HepG2 cells - 24 hour (AID 1224867). Also: nearly all actives have a fitted effect of over 50% in size. The gist of the method: (§1)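 qHTS, HepG2, 600 cells/well, RealTime-Glo (NanoLuc + prosubstrate) added with cells; 5 h preincubation; DMSO compound addition; 37 C; luminescence at 0/8/16/24/32/40 h.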
The nature of test [6]: qHTS RealTime-Glo MT Cell Viability Assay in HEK293 cells - 32 hour (AID 1224868). Also: nearly all actives have a fitted effect of over 50% in size. Also: potency is read from the fitted curve at half-maximal effect. In outline: (§2)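 Assay medium contained NanoLuc luciferase plus cell-permeant prosubstrate, added with HEK293 cells at 600 cells/well. After 5 h at 37 C/5% CO2 compounds were added; plates stayed at 37 C for 40 h with serial luminescence reads.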
Test [7] is described as follows: A CellTox Green Cytotoxicity Assay to monitor cytotoxicity in HEK293 cells - 0 hour (AID 1224869). Also: nearly all actives have a fitted effect of over 50% in size. The gist of the method:
(§3)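 Tox21 screen in HEK293: membrane-impermeant cyanine dye fluoresces on binding dead-cell DNA; compound pinned 5 h post-seeding, plates held at 37 C, signal read repeatedly through 40 h.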

Test [8] can be described thus: A CellTox Green Cytotoxicity Assay to monitor cytotoxicity in HEK293 cells - 40 hour (AID 1224871). Also: nearly all actives have a fitted effect of over 45% in size. In outline:
as §3

Test [9] can be described thus: qHTS RealTime-Glo MT Cell Viability Assay in HEK293 cells - 16 hour (AID 1224872). In outline: as §2
Test [10] is described as follows: qHTS RealTime-Glo MT Cell Viability Assay in HepG2 cells - 8 hour (AID 1224873). Also: nearly all actives have a fitted effect of over 55% in size. The gist of the method:
(§4)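 Real-time viability: cells seeded at 600 per well together with NanoLuc and cell-permeant prosubstrate, compounds added after 5 h incubation. Luminescence tracked at 0, 8, 16, 24, 32 and 40 h of exposure.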

Test [11] is described as follows: A CellTox Green Cytotoxicity Assay to monitor cytotoxicity in HEK293 cells - 24 hour (AID 1224875). Also: nearly all actives have a fitted effect of over 45% in size. The gist of the method: as §3
Test [12] can be described thus: qHTS RealTime-Glo MT Cell Viability Assay in HepG2 cells - 32 hour (AID 1224877). Also: nearly all actives have a fitted effect of over 55% in size. The gist of the method: as §1
Test [13] can be described thus: A CellTox Green Cytotoxicity Assay to monitor cytotoxicity in HepG2 cells - 0 hour (AID 1224882). Also: nearly all actives have a fitted effect of over 35% in size. The gist of the method:
(§5)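 Measurements at 0, 8, 16, 24, 32 and 40 h of treatment captured CellTox Green fluorescence in HepG2 cells that had been co-plated with reagent and preincubated 5 h at 37 C/5% CO2.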

Test [14] is described as follows: qHTS RealTime-Glo MT Cell Viability Assay in HepG2 cells - 40 hour (AID 1224870). Also: nearly all actives have a fitted effect of over 50% in size. In outline: as §4
The nature of test [15]: A CellTox Green Cytotoxicity Assay to monitor cytotoxicity in HepG2 cells - 16 hour (AID 1224876). Also: nearly all actives have a fitted effect of over 45% in size. In outline:
as §5

The nature of test [16]: A CellTox Green Cytotoxicity Assay to monitor cytotoxicity in HepG2 cells - 24 hour (AID 1224878). Also: nearly all actives have a fitted effect of over 45% in size. The gist of the method:
as §5

The nature of test [17]: A CellTox Green Cytotoxicity Assay to monitor cytotoxicity in HepG2 cells - 40 hour (AID 1224879). Also: nearly all actives have a fitted effect of over 40% in size. In outline:
as §5

The nature of test [18]: qHTS RealTime-Glo MT Cell Viability Assay in HEK293 cells - 0 hour (AID 1224880). The gist of the method: (§6)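 HEK293 + NanoLuc + prosubstrate, 600 cells/well; 5 h, 37 C/5% CO2; compound 23 nL in DMSO by pintool; 37 C; luminescence read at 0, 8, 16, 24, 32 and 40 h time points.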
The nature of test [19]: A CellTox Green Cytotoxicity Assay to monitor cytotoxicity in HEK293 cells - 32 hour (AID 1224881). Also: nearly all actives have a fitted effect of over 40% in size. In outline:
as §3

Test [20] can be described thus: qHTS RealTime-Glo MT Cell Viability Assay in HEK293 cells - 40 hour (AID 1224874). Also: nearly all actives have a fitted effect of over 50% in size. Also: potency is read from the fitted curve at half-maximal effect. The following applies: RealTime-Glo luminescence; max response: stronger effect = lower value. The gist of the method:
as §6
% is scaled to controls: 0 for no effect and ±100 for the full control effect.

As to `Nc1ccc(Sc2ccc(N)cc2)cc1`, the compound was called inactive in [1]. The Potency entry in [2], in test [3], in [5], in test [6], in [7] and in test [8] was “inactive” throughout. For the same compound, the Potency result in test [9], in test [10], in test [11], in test [12] and in [13] was “inactive” each time. Besides, the activity change, positive = activation in test [4] was 9.92% (inactive).
With `CCOP(=S)(OCC)SCCS(=O)(=O)CC`, the call in [1] was inactive. In addition, the Potency entry in [2], in [3], in test [5], in [6], in test [7] and in test [14] was “inactive” each time. In addition, the Potency entry in test [8], in [9], in [10], in test [11], in test [15] and in test [12] was “inactive” each time. Also, the Potency result in test [16], in test [17], in [18], in [19] and in test [13] was “inactive” throughout. Besides, the activity change, positive = activation in test [4] is 1.7% (inactive).
As to `CN(C)C1CSSSC1`, the compound was called inactive in test [1]. Moreover, the Potency result in [2], in [3], in test [5], in [6], in test [7] and in test [14] was “inactive” in each case. Besides, the Potency result in test [8], in test [10], in [11], in [15], in test [16] and in test [18] was “inactive” throughout. The Potency result in test [19] was “inactive”. Further, the activity change, positive = activation in [4] is -13.3% (inactive).
Take `Cc1ccc(C(=O)Cl)cc1`: in [1], the compound was called inactive. Further, the Potency result in test [2], in test [3], in test [5], in test [6], in [7] and in [14] was “inactive” in each case. Besides, the Potency entry in [8], in test [9], in test [10], in test [11], in test [15] and in test [16] was “inactive” throughout. Also, the Potency entry in [17], in test [18], in test [19] and in test [13] was “inactive” in each case. Also, in [4], the activity change, positive = activation was 7.48% (inactive).
Regarding `Cl/C=C\CCl`, the compound was classed as inactive in test [1]. Moreover, the Potency entry in [2], in [5], in test [6], in test [7], in [14] and in [8] was “inactive” throughout. The Potency entry in test [9], in [10], in test [11], in [15], in [12] and in test [16] was “inactive” in each case. In addition, the Potency result in test [17], in [18] and in [19] was “inactive” each time. Besides, in test [4], the activity change, positive = activation is 3.81% (inactive). Besides, the max response in test [20] was 11.8% (inactive).
Consider `CC(C)(C)c1cc([N+](=O)[O-])cc(C(C)(C)C)c1O`, for which, in [1], the call was inactive. For the same compound, the Potency was 50.5 µM (active) in test [2], 2.73 µM (active) in [3], 6.92 µM (active) in test [6] and 6.92 µM (active) in test [20]. In [4], the activity change, positive = activation is -56.9% (inactive). The Potency entry in test [5], in test [7], in test [14], in test [11], in test [15] and in test [18] was “inactive” each time. Further, the Potency entry in test [13] was “inactive”.
In the case of `C1CCC2CCCCC2C1` (stereo unspecified), the call in test [1] was inactive. Besides, the Potency result in [2], in [3], in test [5], in test [6], in test [7] and in test [14] was “inactive” throughout. Further, the Potency result in [8], in test [9], in test [10], in test [11], in test [15] and in test [12] was “inactive” in each case. For the same compound, the Potency result in test [16], in test [17], in test [18], in test [19] and in [13] was “inactive” each time. For the same compound, the activity change, positive = activation in [4] was -0.0659% (inactive). Moreover, in test [20], the max response is 15.5% (inactive).
